Assay results from PubChem BioAssay (NCATS).
Records with an inconclusive call do not appear. Values without a mark were called inactive. Activity calls are given as the source filed them. The call rests on the fitted dose curve; in most records, active means well fitted cell-killing curve with a large enough effect; inconclusive means small, poorly fitted or top-dose-only effect; inactive means no such curve, though single readings can be large or run the other way.

assay: qHTS of pediatric cancer cell lines to identify multiple opportunities for drug repurposing: Primary screen for A673 cells (AID 1347092); conditions: A673 Ewing sarcoma viability, CellTiter-Glo ATP luminescence, 48 h; series mostly up to 46 µM; activity change, negative = cytotoxic: at the top concentration; further: nearly all actives have a fitted effect of over 45% in size
From the text: Drug repurposing or repositioning has been offered as a strategy for drug development in oncology programs. This approach has special potential for childhood cancers and other rare or orphan diseases, where the expected return on new drug development has been a disincentive to pharmaceuticals. […] In this project we exploit the poly-pharmacology of drugs to discover new indications via phenotypic screening of a panel of 19 well-characterized cell lines derived from solid tumors seen in children and adolescents. The goal is to identify approved drugs with previously unrecognized anticancer properties that has the potential to reveal new mechanisms and biological processes involved in carcinogenesis or drug resistance. We employed a titration-based paradigm (quantitative high-throughput screening or qHTS), where all compounds were tested at multiple concentrations for their effect on cell viability. Concentration-response curves (CRCs) were derived directly from the primary screen, and both potency and efficacy values were used to identify compounds with robust bioactivity profiles. We screened the NIH Chemical Genomics Center (NCGC) Pharmaceutical Collection (NPC) and Mechanism Interrogation Plate (MIPE) small molecule collections of approved and investigational compounds against these cell lines; and measured metabolically active cells after 48 hours of compound treatment as a proxy for cell viability. […] Assay Submitter: Nathalia J. Martinez, National Center for Advancing Translational Sciences, National Institutes of Health, Rockville, MD, USA; email: natalia.martinez@nih.gov. Shen, M et al. Quantitative high-throughput phenotypic screening of pediatric cancer cell lines identifies multiple opportunities for drug repurposing. Oncotarget 2017 Dec 19;9(4):4758-4772. PMID 29435139.
The cells were obtained from University of North Carolina (UNC), Pediatric Preclinical Testing Program (PPT), and Coriell Institute (CI). qHTS cell viability assay: Cells were assayed in growth media at a density of 500-1,000 cells/well. Five microliters of cells were dispensed into 1,536-well, white, solid-bottom, TC-treated plates (Greiner Bio One) using a multidrop dispenser and incubated at 37 degrees C, 5% CO2, under a humidified atmosphere for 5 hours. Twenty-three nanoliters of compounds and controls (neutral control DMSO or positive control bortezomib at final concentration of 2.3 uM) were subsequently transferred by Kalypsys pintool. For primary screens, the MIPE collection was tested at 11-point dilutions (final concentrations range from 0.78 nM to 46 µM) and the NPC collection at 8-point dilutions (final concentrations range from 0.59 nM to 46 µM). Compounds tested in follow-up screens were assayed at 11-point dilutions. Cells were incubated for 48 hours, followed by addition of 3 uL of CellTiter-Glo (Promega). After a 15min incubation at room temperature, samples were analyzed for luminescence intensity using a ViewLux High-throughput CCD imager equipped with clear filters.
On the % scale 0 is the no-effect control and ±100 the full control effect; potency means the concentration at half of the fitted maximal effect.

Row | SMILES | Potency | activity change, negative = cytotoxic [%]
1 | CCOC(CN1C(=O)[C@](CC(=O)Nc2ccc(C)cc2)(NC(=O)Nc2ccc(C)cc2)c2ccccc21)OCC | 29.6 µM (active) | 
2 | NC1CCC(Nc2nc(Nc3ccc(C(=O)N4CCCCC4)cc3)c3ncn(-c4cccc(F)c4)c3n2)CC1 (stereo not given) |  | -5.02
3 | COc1ccc2c(Oc3ccc(NC(=O)c4c(C)n(CC(C)(C)O)n(-c5ccccc5)c4=O)cc3F)ccnc2c1 | 23.5 µM (active) | 
4 | OC[C@H]1O[C@@H](Oc2cc(O)cc(C=Cc3ccc(O)cc3)c2)[C@H](O)[C@@H](O)[C@H]1O | 9.35 µM (active) | 
5 | C=C1C(=O)OC(CCCCCCCC)C1C(=O)O (stereo not given) |  | -9.21
6 | CC(C)(C)C(=O)Oc1ccc2c(c1)nc(NC(=O)c1cccc([N+](=O)[O-])c1)n2CCCO | 11.8 µM (active) | 
7 | CCN(CC)CCOC(=O)c1ccc(N)cc1 |  | 0.487
8 | CC(=O)CCCCn1c(=O)c2c(ncn2C)n(C)c1=O |  | -4
9 | CC#CCn1c(N2CCC[C@@H](N)C2)nc2c1c(=O)n(Cc1nc(C)c3ccccc3n1)c(=O)n2C | 23.5 µM (active) | 
10 | CNC1CCC(N(Cc2cccc(-c3ccncc3)c2)C(=O)c2sc3c(F)ccc(F)c3c2Cl)CC1 (stereo not given) | 23.5 µM (active) | 
11 | CCC(CC)[C@H](NC(C)=O)[C@@H]1[C@H](O)[C@@H](C(=O)O)C[C@@H]1N=C(N)N |  | -7.12
12 | CCN1CCC[C@H]1CNC(=O)c1cc(S(N)(=O)=O)ccc1OC |  | 2.73
13 | O=C(NCc1ccncc1)C12C[C@H]3C[C@@H](C1)CC(c1ccc(Cl)cc1)(C3)C2 | 7.43 µM (active) | 
14 | NS(=O)(=O)c1cccc2c1C(=O)c1cccc(O)c1C2=O | 0.372 µM (active) | 
15 | O=C(O)CCc1nc(-c2ccccc2)c(-c2ccccc2)o1 |  | -8.04
16 | Nc1nc(F)nc2c1ncn2[C@@H]1O[C@H](COP(=O)(O)O)[C@@H](O)[C@H]1O | 14.8 µM (active) | 
17 | CCN(CC)CCNC(=O)c1ccc(N)cc1 |  | -6.69
18 | CC(C)(C)OC(=O)N[C@H]1CCCCCC=C[C@@H]2C[C@@]2(C(=O)NS(=O)(=O)C2CC2)NC(=O)[C@@H]2C[C@@H](OC(=O)N3Cc4cccc(F)c4C3)CN2C1=O |  | 3.75
19 | NC(N)=Nc1nc(CSCC/C(N)=N/S(N)(=O)=O)cs1 |  | -11.1
20 | CO[C@H]1C=CC=C(C)C(=O)NC2=CC(=O)C(NCCN(C)C)=C(C[C@@H](C)C[C@H](OC)[C@@H](O)[C@@H](C)C=C(C)[C@@H]1OC(N)=O)C2=O | 0.0743 µM (active) | 

Row | SMILES | Potency | activity change, negative = cytotoxic [%]
21 | Cc1ccc(Nc2cc(-c3cccc(N4C(=O)c5ccccc5C4=O)c3)ncn2)cc1NS(C)(=O)=O | 18.7 µM (active) | 
22 | CN1CCN(CCOc2cc(OC3CCOCC3)c3c(Nc4c(Cl)ccc5c4OCO5)ncnc3c2)CC1 | 11.8 µM (active) | 
23 | O=C(Nc1ccccc1-c1cn2c(CN3CCNCC3)csc2n1)c1cnc2ccccc2n1 | 18.7 µM (active) | 
24 | NC1=N[C@@]2(c3cc(NC(=O)c4ccc(F)cn4)ccc3F)COC[C@@H]2CS1 | 0.0074 µM (active) | 
25 | Cc1cccc(C)c1OCC(C)N (stereo not given) |  | -0.574
26 | CC1CCC(C(=O)N(c2cc(C#CC(C)(C)C)sc2C(=O)O)C2CCC(O)CC2)CC1 (stereo not given) |  | -18.6
27 | CC(C)n1nc(-c2ccc3oc(N)nc3c2)c2c(N)ncnc21 | 0.0037 µM (active) | 
28 | CC(C(=O)O)c1ccc(-c2ccccc2)c(F)c1 (stereo not given) | 14.8 µM (active) | 
29 | O=C(NCCN1CCOCC1)c1ccc(Cl)cc1 |  | -1.45
30 | NC(=O)c1cccc2[nH]c(-c3ccc([C@H]4CCCN4)cc3F)nc12 | 11.8 µM (active) | 
31 | O=C1C(Cl)=C(NCCN2CCOCC2)C(=O)c2ncccc21 | 1.87 µM (active) | 
32 | COC(=O)[C@@H]1[C@H]2C[C@H]3c4[nH]c5ccccc5c4CCN3C[C@@H]2CC[C@@H]1O |  | 0.15
33 | O=c1cc(CN2CCOCC2)occ1OCCCCCSc1ccnc2cc(C(F)(F)F)ccc12 | 14.8 µM (active) | 
34 | CC(C)(C)Cn1c(N)nc2ccc(-c3[nH]c(C(C)(C)C)nc3-c3ccc(F)cc3)nc21 | 18.7 µM (active) | 
35 | CC[C@]1(O)C[C@@H]2CN(CCc3c([nH]c4ccccc34)[C@@](C(=O)OC)(c3cc4c(cc3OC)N(C=O)[C@@H]3C45CCN4CC=C[C@](CC)([C@H]45)[C@@H](OC(C)=O)[C@]3(O)C(=O)OC)C2)C1 (stereo not given in full) | 11.8 µM (active) | 
36 | CNC(=O)c1ccc2cc(C3(O)CCn4cncc43)ccc2c1 (stereo not given) |  | 1.54
37 | CCN(CC)C(=O)c1ccc(O)c(OC)c1 |  | 12.9
38 | CCCCCNC(=O)N1CCC(CN(Cc2ccc(Cl)cc2)Cc2ccc([N+](=O)[O-])s2)C1 (stereo not given) | 23.5 µM (active) | 
39 | NC(CO)(CO)CCc1ccc(Sc2cccc(OCc3ccccc3)c2)cc1Cl | 14.8 µM (active) | 
40 | CCCNC(=O)NS(=O)(=O)c1ccc(Cl)cc1 |  | 7.63
